# According to PubChem BioAssay (NCI):
# About 83,000 compounds went through this panel and 20% of them were active in at least one assay; those are over-represented in the sample as a whole.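 Assay: single dose, 48 h. Readout: percent growth (0 = no net growth; negative = cell death). Active: <10.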 Calls of active or inactive are those of the source.
# Tested on: HCT-116 colon
# Assay: NCI-60 one-dose screen, 48 h (100 = growth as untreated, 0 = no growth, -100 = all killed)
# Settings: 10 µM unless noted
# Method: Growth inhibition of the HCT-116 human tumor cell line is measured as a screen for anti-cancer activity. Cells are grown in 96 well plates and exposed to the test compound for 48 hours. Compounds are tested at a single concentration, which is 10^-5 M for most compounds. The reported endpoint is percent growth (GI% or GIPRCNT), where numbers from 0 - 100% represent growth inhibition, and numbers from -100% - 0 represent cell death. For example, a value of 40 represents 60% growth inhibition. A value of 0 means no net growth occurred over the course of the experiment. A value of -40 indicates 40% of cells at the beginning of the experiment died by the end of the experiment. A value of -100 means all cells are dead at the end of the experiment.
# NCI-60 Human Tumor Cell Lines Screen was performed using the standard one-dose NCI protocol, which is described in more detail at https://dtp.cancer.gov/discovery_development/nci-60/default.htm.
# Compounds with GIPRCNT values below 10 were considered active. Activity score was based on GIPRCNT using the following formula: […]
# Score is 0 for GIPRCNT values of 100 or above, 50 for GIPRCNT values of 0, and 100 for GIPRCNT values of -100.
row,Structure (SMILES),growth
1,CC(C)OC(=O)c1ccc2n1CCCc1cnc(Nc3ccccc3)nc1-2,73.2% (inactive)
2,COC(=O)c1ccc2[nH]c(O)c(C(=Nc3ccc(N(C)C(=O)CN4CCN(C)CC4)cc3)c3ccc(CCO)cc3)c2c1,9.37% (active)
3,COc1ccc(C(=O)c2no[n+]([O-])c2C(=O)c2ccc(OC)cc2)cc1,-98.1% (active)
4,Nc1cc(N)c2nc(-c3ccccc3)c(NCCc3ccc(Cl)c(Cl)c3)nc2c1,-90.8% (active)
5,N#Cc1c2cccnc2c2nnc3cc(Cl)c(Cl)cc3n12,-73.1% (active)
6,CC(C)OC(=O)[C@H](C)N[P@@](=O)(OC[C@@]1(C)O[C@@H](n2cc(F)c(N)nc2=O)C[C@@H]1O[P@](=O)(N[C@@H](C)C(=O)OC(C)C)Oc1ccccc1)Oc1ccccc1,88.2% (inactive)
7,O=S(=O)(O)c1ccc2c(c1)Sc1cc(S(=O)(=O)O)ccc1O2,106% (inactive)
8,NC(CSC(c1ccccc1)(c1ccccc1)c1ccccc1)C(=O)NCC(=O)O (stereo not given),40.8% (inactive)
9,N#Cc1ccc(NC2c3ccccc3CC2O)cc1 (stereo not given),101% (inactive)
10,COc1cc(-c2nn(-c3ccc(NC(=O)c4ccc(Cl)c(C(F)(F)F)c4)cc3)cc2-c2ccncc2)ccc1Cl,9.19% (active)
11,CCS(=O)(=O)OCCO[C@H]1Cc2cc3ccc(=O)oc3cc2OC1(C)C,106% (inactive)
12,O=C(CCCC(=O)Nc1ccc(Cn2nnc3cc(Cl)c(Cl)cc32)cc1)Nc1ccc(CN2N=NC3C=C(Cl)C(Cl)=CC32)cc1 (stereo not given),75.1% (inactive)
13,COc1cc(-c2nn(-c3ccc(NC(=O)c4cc(Cl)cc(Cl)c4)cc3)cc2-c2ccncc2)ccc1Cl,64.9% (inactive)
14,O=C(Nc1ccc(-n2cc(-c3ccncc3)c(-c3ccc(Cl)c(O)c3)n2)cc1)c1ccc(Cl)c(C(F)(F)F)c1,-100% (active)
15,CCCCCCC(C)N(CC(C)(C)O)C(=O)c1ccc([N+](=O)[O-])cc1 (stereo not given),91.3% (inactive)
16,CCCCCCCCC(=O)Nc1ccc(O)cc1,101% (inactive)
17,CC1(C)CC(=O)C2=C(C1)Oc1nc(N)c(C#N)c(N)c1C2c1ccc(F)cc1 (stereo not given),109% (inactive)
18,Cc1nc(NC(=S)Nc2ccc(F)cc2)sc1C(=O)NNC(=S)Nc1ccc(F)cc1,44.9% (inactive)
19,CC(O)CN(CC(C)O)N(CC(C)O)CC(C)O (stereo not given),102% (inactive)
20,CN1CCN(Cc2ccc(NC(=O)c3ccc(C#Cc4c(N)ncc5ccc(F)cc45)cc3)cc2C(F)(F)F)CC1,-95.4% (active)

row,Structure (SMILES),growth
1,Oc1ccc(Br)cc1/C=N/NC(=S)NC12CC3CC(CC(C3)C1)C2,8.08% (active)
2,CCCNC(=O)Oc1ccc(/C(=C(/C)Cc2ccc(OC)cc2)c2ccc(OCCN3CCCC3)cc2)cc1,48.8% (inactive)
3,CCOC(=O)c1c(C)oc2ncnc(Nc3ccc(C(=O)NCCc4ccccc4)cc3)c12,64.8% (inactive)
4,Nc1ncn([C@@H]2O[C@H](CO)[C@@H](O)C2(F)F)c(=O)n1,29.8% (inactive)
5,Cc1nc2c(nnn2-c2ccccc2)c2nc(-c3ccc(Cl)cc3)oc(=O)c12,109% (inactive)
6,COc1cc(NC(C)CCCN)c2nccc(C)c2c1OC (stereo not given),93.1% (inactive)
7,C/C=C(/C)C(=O)OC1C=C(CO)C(=O)C(OC(=O)C(C)(O)C(C)Cl)C1C(C)C (stereo not given),-56.5% (active)
8,CC[N+](C)(C)N,99% (inactive)
9,COc1cc(N)c2nccc(C)c2c1OC,102% (inactive)
10,COC(=O)c1cc(=O)nc(N/N=C/c2ccccc2O)s1,58.7% (inactive)
11,O=C(Nc1cccc(Cn2c(=O)[nH]c3ccc(Oc4ncccn4)cc3c2=O)c1)c1ccc(Cl)cc1,39.2% (inactive)
12,CCCCCCCCCC[N+](C)(C)N,95.5% (inactive)
13,COc1ccc(-c2nc(Nc3nc4ccccc4[nH]3)nc(N)c2C#N)cc1,93.8% (inactive)
14,C[C@@H](c1ccc2c(c1)[nH]c1ccc(Cl)cc12)c1nc2ccccc2[nH]1,93.5% (inactive)
15,COc1ccc(C2C3(C#N)C(N)=NC(=C(C#N)C#N)C23C#N)cc1OC (stereo not given),112% (inactive)
16,COc1cc(NC(C)CCCN)c2nc(C)ccc2c1OC (stereo not given),102% (inactive)
17,CCn1cnc(C[C@H](NC(=O)[C@@H](NC(=O)Nc2cc(C(F)(F)F)cc(C(F)(F)F)c2)C(C)C)C(=O)OC)c1,-88.1% [100 µM] (active)
18,CCOC(=O)c1cc(-c2ccc(OC)cc2)[nH]c1NNC(=O)CCOC,93.8% (inactive)
19,CCCCCc1ccnc(CC(=O)c2ccc(OC)cc2)c1,78.2% (inactive)
20,O=C(N/N=C/c1ccccc1Cl)c1cccc2ccccc12,102% (inactive)
